Results reported in PubChem BioAssay (NCI).
The panel holds about 83,000 compounds, 20% with a hit somewhere; the sample as a whole holds those more often.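 Interpretation: 100, growth as untreated; towards 0, rising growth inhibition; 0, no net growth; 0 to -100, cell death. Compounds scoring below 10 were considered active.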 A number with no mark means an inactive call. Activity calls are given as the source filed them.

What was measured:
Assay in all cases: NCI-60 one-dose screen, 48 h (100 = growth as untreated, 0 = no growth, -100 = all killed)
Settings in all cases: 10 µM unless noted
HCT-15 colon = tested on: HCT-15 colon
HT29 colon = tested on: HT29 colon
SNB-75 CNS = tested on: SNB-75 CNS
SNB-19 CNS = tested on: SNB-19 CNS
PC-3 prostate = tested on: PC-3 prostate
SK-MEL-5 melanoma = tested on: SK-MEL-5 melanoma
UACC-62 melanoma = tested on: UACC-62 melanoma
LOX IMVI melanoma = tested on: LOX IMVI melanoma
SK-MEL-28 melanoma = tested on: SK-MEL-28 melanoma
SK-MEL-2 melanoma = tested on: SK-MEL-2 melanoma
EKVX NSCLC = tested on: EKVX NSCLC
SN12C renal = tested on: SN12C renal
UO-31 renal = tested on: UO-31 renal
TK-10 renal = tested on: TK-10 renal
ACHN renal = tested on: ACHN renal
CAKI-1 renal = tested on: CAKI-1 renal
A498 renal = tested on: A498 renal
CCRF-CEM leukemia = tested on: CCRF-CEM leukemia
MOLT-4 leukemia = tested on: MOLT-4 leukemia
U251 CNS = tested on: U251 CNS

Row | Structure (SMILES) | growth (HCT-15 colon) | growth (HT29 colon) | growth (SNB-75 CNS) | growth (SNB-19 CNS) | growth (PC-3 prostate) | growth (SK-MEL-5 melanoma) | growth (UACC-62 melanoma) | growth (LOX IMVI melanoma) | growth (SK-MEL-28 melanoma) | growth (SK-MEL-2 melanoma) | growth (EKVX NSCLC) | growth (SN12C renal) | growth (UO-31 renal) | growth (TK-10 renal) | growth (ACHN renal) | growth (CAKI-1 renal) | growth (A498 renal) | growth (CCRF-CEM leukemia) | growth (MOLT-4 leukemia) | growth (U251 CNS)
1 | CN(C)c1nc(NCCNS(=O)(=O)c2ccc(C(=O)/C=C/c3ccc(Cl)cc3)cc2)nc(N2CCOCC2)n1 | -53% (active) | -80.6% (active) | 45.4% | 60% | 21.1% | 46.2% | 52.5% | -94.3% (active) | 76.6% | 68.9% | 49.6% | 53.4% | -61% (active) | 62.5% | 21.8% | -61.2% (active) | 87.6% | 3.45% (active) | 3.71% (active) | 
2 | Cc1cc(C(NC(=O)C2CC3(CC(Nc4cccc5c4C(=O)N(C4CCC(=O)NC4=O)C5=O)C3)C2)c2ccc3c(c2)OC(F)(F)O3)c(O)c2ncccc12 (stereo unspecified) | 21.1% | 29.1% | 25.1% | 7.79% (active) | 17.8% | -64.5% (active) |  | -4.96% (active) | 0.772% (active) | -4.6% (active) | 6.4% (active) | 14.1% | -5.11% (active) | 36.1% | 5.49% (active) | 10.6% |  | -7.69% (active) | 4.24% (active) | 7.11% (active)
3 | CS(=O)(=O)Nc1cncc(-c2ccc3ncnc(NCc4ccccc4)c3c2)c1 | 64.3% | 65.1% | 5.11% (active) | 39% | 42.1% | -82.9% (active) | 29.2% | 35.9% | 40.3% | -8.92% (active) | 55.2% | 34.8% | 52.7% | 63% | 77.5% | 60.7% | 63.8% | 17% | -26% (active) | 
4 | OCCn1cc(-c2nc3ccc4[nH]ncc4c3c3c2CCCC3)cn1 | 26.4% | 19.7% | 20% | 59.3% | 67.4% | 22.3% | 27.9% | 25.4% | 59.3% | 43.3% | 32.8% | 36.7% | 22.3% | 16.5% | 16.3% | 1.75% (active) | -3.55% (active) | 48.4% | 31.2% | 
5 | O=C(N/N=C/c1ccc(Br)o1)c1[nH]c2ccc(Br)cc2c1-c1ccccc1 | -6.94% (active) | -46.2% (active) | -18.3% (active) | 0.0073% (active) | 7.74% (active) | -78.5% (active) | 5.43% (active) | -62.8% (active) | -20.9% (active) |  | 12.6% | -59.1% (active) | -34% (active) | 9.96% (active) | -21.3% (active) | 2.87% (active) | -7.37% (active) | 4.07% (active) | -0.952% (active) | 
6 | COC(=O)c1cc(C(C)=O)n2c3ccccc3c3ccccc3c12 | 71.3% | 92.6% | -12.2% (active) | 42.9% | 56.5% | 21.9% | 67% | 64.7% | 92.4% | 99.2% | 69.5% | 75.6% | 38% | 74.3% | 36.4% | 44.5% | 121% | 85.2% | 73.3% | 
7 | Fc1ccc(N2CC(Cn3c(C(F)(F)F)cc4c(Cl)ncnc43)C2)c(F)c1 | -76.5% (active) | -59.4% (active) | 24.6% | -39.1% (active) | 0.119% (active) | 88.9% | 6.55% (active) | -93.6% (active) | -89.8% (active) | -78.1% (active) | 72.4% | -29.1% (active) | -92% (active) | 104% | 41.8% | 71.7% | 130% | -38.5% (active) | -61.3% (active) | 
8 | COc1ccc2[nH]c(=O)cc(-n3ncc(C(=O)/C=C/c4cc(OC)c(OC)c(OC)c4)c3C)c2c1 | -27.1% (active) | -27.4% (active) | 32.2% | 19.8% | 7.18% (active) | -93.9% (active) | -69.5% (active) | -85.6% (active) | -77.1% (active) | -28.3% (active) | 11% | 7.21% (active) | -36.2% (active) | 40.9% | -14.9% (active) | 14.6% | 0.493% (active) | -20.4% (active) | -7.45% (active) | 
9 | COc1ccc(-c2nc3ccc(-c4nnc(SCc5ccccc5)o4)cc3[nH]2)cc1OC | 35.6% | 52.9% | -54.2% (active) | 28.1% | 50.9% | 39.7% | 0.287% (active) | 7.48% (active) | 30.6% |  | 58.1% | -2.42% (active) | -8.65% (active) | 23% | -45.4% (active) | 16.2% | 117% | 76.4% | 78.8% | 
10 | CC1=C(C(=O)Nc2ccccc2)C(c2cccc3ccccc23)n2c(nc3ccccc32)N1 (stereo unspecified) | 64.6% | 40.5% | -63% (active) | 20.2% | 31.3% | 82.6% |  |  | 70% | 99.7% | 67.4% | 18.5% | 59% | 81% | 27.6% |  | 102% | 65.4% | 67.5% | 25%
11 | CC[C@@]12CC(C(=O)OC)=C3Nc4cc5c(cc4[C@@]34CCN(C[C@H]3O[C@H]31)[C@@H]24)[C@@H]1[C@H](O5)[C@@H](O)[C@@]2(CC)CC(C(=O)OC)=C3Nc4cc(O)ccc4[C@@]34CCN1[C@@H]24 | -51.6% (active) | -14% (active) | -34.4% (active) | -43.8% (active) | 15.9% | -90.2% (active) | -57.8% (active) | -84.4% (active) | -47.3% (active) | -70.4% (active) | -14.9% (active) | -16.8% (active) | -66.2% (active) | -41.1% (active) | -26.4% (active) | -55.8% (active) | -77.1% (active) | 2.67% (active) | -15.9% (active) | 
12 | CN(C)c1nc(NCCNS(=O)(=O)c2ccc(C3=Nc4c(N)nc(N)nc4NC(c4ccc(C(F)(F)F)cc4)C3)cc2)nc(N2CCOCC2)n1 (stereo unspecified) | 53.6% | 9.6% (active) | 46% | 49% | 24.2% | 25.5% |  | 0.0978% (active) | 57.4% |  | 38.3% | 48.1% | 74.1% | 68.9% | 77.3% | 37.1% | 94.8% | 21.8% | -5.12% (active) | 26.6%
13 | COC(=O)c1c(C(=O)OC)c2c3ccccc3c3ccccc3n2c1C(=O)C(C)(C)C | 46.6% | 71.9% | 83.5% | 96.2% | 35.3% | 46.8% | 50.1% | 81.4% | 92.5% | 83.4% | 96.2% | 87.3% | 75.4% | 105% | 82% | 60.7% | 132% | 65.6% | 45.7% | 
